According to PubChem BioAssay (NCATS):
“And” between values parts separate entries of the source, which are not always exact repeats. Identical values can stand only once. Values without a mark were called inactive. The source made the active and inactive calls. No rule for the calls is given here.

biological target: Nuclear receptor subfamily 1 group I member 2 (Rattus norvegicus) (UniProt Q9R1A7); test: qHTS assay for small molecule activators of the rat pregnane X receptor (rPXR) signaling pathway (AID 651751); conditions: rPXR reporter cells, luciferase (One-Glo), 24 h
Sequence (Q9R1A7 whole entry, looked up): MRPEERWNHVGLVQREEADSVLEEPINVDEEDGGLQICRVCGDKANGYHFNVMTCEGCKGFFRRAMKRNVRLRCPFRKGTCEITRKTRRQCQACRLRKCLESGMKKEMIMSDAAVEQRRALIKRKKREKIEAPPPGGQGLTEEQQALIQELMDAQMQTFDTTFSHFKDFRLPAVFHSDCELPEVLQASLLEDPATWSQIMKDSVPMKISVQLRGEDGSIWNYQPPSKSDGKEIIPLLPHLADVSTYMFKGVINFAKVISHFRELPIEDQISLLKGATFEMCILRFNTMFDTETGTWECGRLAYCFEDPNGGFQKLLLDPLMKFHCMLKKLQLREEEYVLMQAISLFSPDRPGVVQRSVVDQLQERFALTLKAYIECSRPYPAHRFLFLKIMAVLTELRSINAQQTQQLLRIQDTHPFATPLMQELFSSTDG
Also: 0% is about no effect.

| Compound | max response |
| --- | --- |
| CC(C)OC(=O)C(C)(C)Oc1ccc(C(=O)c2ccc(Cl)cc2)cc1 | -0.28% |
| O=C(O)c1cc(O)c2c(c1)C(=O)c1cccc(O)c1C2=O | -2.8% |
| O=c1cc(-c2ccc(O)cc2)oc2cc(O)cc(O)c12 | -6.83% and -1.04% |
| CC(=O)c1ccc(S(=O)(=O)NC(=O)NC2CCCCC2)cc1 | -0.823% and -0.02% |
| O=C(O)Cc1cccc2ccccc12 | -1.12% and -1.15% |
| CCCNC(=O)NS(=O)(=O)c1ccc(Cl)cc1 | -5.97% and -1.04% |
| O=c1cc(-c2ccccc2)oc2cc(O)cc(O)c12 | -2.91% |
| O=C(O)c1cc(-c2ccccc2)nc2ccccc12 | -0.78% |
| O=c1c(-c2ccc(O)cc2)coc2cc(O)ccc12 | 6.21% and 11.9% |
| O=c1[nH]cnc2c1ncn2[C@H]1CC[C@@H](CO)O1 | -1.01% and 3.56% |
| O=C1NC(=O)C(c2ccccc2)(c2ccccc2)N1 | -3.01% and 3.12% and 2.23% |
| CN(C)CCC(c1ccccc1)c1ccccn1 (centres undefined) | 2.3% |
| O=c1c(O)c(-c2ccc(O)cc2)oc2cc(O)cc(O)c12 | 0.424% and -1.67% |

tested on: not listed separately; test: qHTS assay for small molecule activators of the human pregnane X receptor (PXR) signaling pathway (AID 720659); conditions: DPX-2 HepG2 CYP3A4-luciferase, 24 h; series mostly up to 92.3 µM

| Compound | outcome |
| --- | --- |
| O=C(O)c1cc(O)c2c(c1)C(=O)c1cccc(O)c1C2=O | inactive |
| CC(=O)c1ccc(S(=O)(=O)NC(=O)NC2CCCCC2)cc1 | inactive |
| O=C(O)Cc1cccc2ccccc12 | inactive |
| CCCNC(=O)NS(=O)(=O)c1ccc(Cl)cc1 | inactive |
| CC(=O)N[C@@H](CS)C(=O)O | inactive |
| CCn1cc(C(=O)O)c(=O)c2ccc(C)nc21 | inactive |
| O=C(O)c1cc(-c2ccccc2)nc2ccccc12 | inactive |
| O=c1[nH]cnc2c1ncn2[C@H]1CC[C@@H](CO)O1 | inactive |
| CC(=O)O[C@]1(C(C)=O)CC[C@H]2[C@@H]3C=C(Cl)C4=CC(=O)[C@@H]5C[C@@H]5[C@]4(C)[C@H]3CC[C@@]21C | inactive |
| CN(C)CCC(c1ccccc1)c1ccccn1 (centres undefined) | inactive |
| CC1=C(/C=C/C(C)=C/C=C/C(C)=C/C(=O)Nc2ccc(O)cc2)C(C)(C)CCC1 | inactive |
